According to article PMC4336329 (PLoS ONE, 2015):
About 14,000 (4.5%) of roughly 310,000 compounds showed an effect of 50% or more. The effect is printed as a negative number. The list comes from a sample in which strong results are over-represented; it also holds similar structures and randomly drawn compounds.

molecular target: human ether-à-go-go-related gene (hERG) potassium channel (human, UniProt Q12809); assay: primary screen, population patch clamp on CHO cells stably expressing hERG; higher = less effect of the substance
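Also: peak tail current of the secondary pulse compared with the same well before compound.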

Sequence of human ether-à-go-go-related gene (hERG) potassium channel (Q12809 whole entry, looked up): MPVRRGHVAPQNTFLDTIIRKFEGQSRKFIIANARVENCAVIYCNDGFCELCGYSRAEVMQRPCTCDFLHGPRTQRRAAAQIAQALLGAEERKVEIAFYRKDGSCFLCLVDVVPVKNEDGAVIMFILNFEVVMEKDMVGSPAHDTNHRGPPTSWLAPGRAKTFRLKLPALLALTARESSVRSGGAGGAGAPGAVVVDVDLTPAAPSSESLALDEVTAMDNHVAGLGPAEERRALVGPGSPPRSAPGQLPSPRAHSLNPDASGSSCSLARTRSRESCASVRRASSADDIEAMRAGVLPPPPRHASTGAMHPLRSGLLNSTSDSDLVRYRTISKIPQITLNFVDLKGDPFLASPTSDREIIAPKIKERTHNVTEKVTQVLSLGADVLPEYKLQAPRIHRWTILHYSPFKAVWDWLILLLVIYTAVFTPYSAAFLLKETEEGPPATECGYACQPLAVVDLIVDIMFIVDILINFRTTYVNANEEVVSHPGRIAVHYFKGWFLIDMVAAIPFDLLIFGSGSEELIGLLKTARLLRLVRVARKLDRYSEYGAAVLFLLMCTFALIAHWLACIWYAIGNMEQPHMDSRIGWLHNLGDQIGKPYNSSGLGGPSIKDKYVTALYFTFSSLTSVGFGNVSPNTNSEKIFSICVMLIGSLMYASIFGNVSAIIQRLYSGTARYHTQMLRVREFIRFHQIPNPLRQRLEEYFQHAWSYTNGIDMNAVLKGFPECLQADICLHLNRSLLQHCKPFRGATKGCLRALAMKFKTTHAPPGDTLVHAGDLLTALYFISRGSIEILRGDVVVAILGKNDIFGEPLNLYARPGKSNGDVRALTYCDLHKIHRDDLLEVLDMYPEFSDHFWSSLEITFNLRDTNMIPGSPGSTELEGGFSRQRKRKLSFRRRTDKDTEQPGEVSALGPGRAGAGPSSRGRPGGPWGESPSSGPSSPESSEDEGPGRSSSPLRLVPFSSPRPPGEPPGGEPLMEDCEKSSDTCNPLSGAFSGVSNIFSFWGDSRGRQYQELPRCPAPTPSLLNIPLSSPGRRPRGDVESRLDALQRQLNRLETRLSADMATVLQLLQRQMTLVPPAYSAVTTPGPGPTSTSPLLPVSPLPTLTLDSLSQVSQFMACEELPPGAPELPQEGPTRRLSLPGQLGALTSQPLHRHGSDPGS

SMILES	hERG current change (%, negative = inhibition) at 10uM [%]
COc1ccc(CC(=O)O/N=C(\N)Cc2ccc([N+](=O)[O-])cc2)cc1	-46.5
Cc1cccc(NC(=S)NCCc2ccc(S(N)(=O)=O)cc2)c1C	11.4
COc1ccc(NC(=O)C(=O)NCCN2CCN(C(=O)c3ccc(C(C)(C)C)cc3)CC2)cc1	-2.54
Cl.Fc1ccc(Nc2nc(N3CCOCC3)nc(N3CCOCC3)n2)cc1	4.26
CCOc1ccc(N2CC(C(=O)NCCc3ccccc3)CC2=O)cc1 (centres unmarked)	-29.6
CCn1c(=O)c(C(=O)NCCCO)c(O)c2ccccc21	10.1
C=CCSc1nc(N(CC)CC)c2sccc2n1	-12.4
Cc1ccc(C(=O)N2CCN(Cc3nc4sc5c(c4c(=O)[nH]3)CCCC5)CC2)cc1	-76
Cl.OC(COc1ccc2c(c1)OCO2)CN1CCc2ccccc2C1 (centres unmarked)	-28.5
CC1CN(c2ccc([N+](=O)[O-])cc2C(=O)N2CCOCC2)CC(C)N1 (centres unmarked)	-9.17
COc1ccccc1NC(=O)CSc1nnc(Cc2cccs2)n1C	5.99
CN1CCC(NC(=O)Nc2cccc(C(F)(F)F)c2)CC1	-0.705
CN(C)S(=O)(=O)c1cccc(COC(=O)c2cc([N+](=O)[O-])ccc2N2CCOCC2)c1	-52.7
CCOc1ccccc1C(=O)OCC(=O)Nc1ccc(OC(F)F)cc1	-54
CCN(CC)C(=O)c1cn(-c2cccc(OC)c2)c(=O)c2ccccc12	9.66
O=C(NCc1cccnc1)/C(=C/c1ccco1)NC(=O)c1ccccc1	-58.6
O=[N+]([O-])c1ccc(Sc2ccccc2)nc1	8.82
CN(C)CCNC(=O)Cn1ccc2cc(S(=O)(=O)N3CCCCC3)ccc21	8.47
Cn1c2ccccc2c2nnc(NN)nc21	12.2
COc1ccc(-c2nc3ccc(C)cn3c2NCc2ccc3c(c2)OCO3)cc1	-34.1
COc1ccc(C(=O)N2CCN(c3nc(C4CC4)nc4sc(C)c(C)c34)CC2)cc1.Cl	-23.8
Cc1nc2n(n1)C(c1ccccc1)C1=C(CC(c3ccco3)CC1=O)N2 (centres unmarked)	11.4
CC(NC(=O)C1CCN(S(=O)(=O)c2cnc[nH]2)CC1)c1ccccc1 (centres unmarked)	3.81
